PI5P4Ka inh: qHTS for Inhibitors of phosphatidylinositol 5-phosphate 4-kinase (PI5P4K) | PI5P4Kalpha enzyme, ADP-Glo luminescence, 60 min; stronger effect = lower value | Phosphatidylinositol 5-phosphate 4-kinase type-2 alpha (Homo sapiens), P48426 | AID 652105, 2013 | max response, % | actives 1.2% (n = 330,000); active = max response of -50% or lower; inconclusive = between -30% and -50%; inactive = -30% or higher; also: value at the top dose of about 77 µM; % is scaled to controls: 0 for no effect and ±100 for the full control effect
Target sequence (P48426 whole entry, looked up): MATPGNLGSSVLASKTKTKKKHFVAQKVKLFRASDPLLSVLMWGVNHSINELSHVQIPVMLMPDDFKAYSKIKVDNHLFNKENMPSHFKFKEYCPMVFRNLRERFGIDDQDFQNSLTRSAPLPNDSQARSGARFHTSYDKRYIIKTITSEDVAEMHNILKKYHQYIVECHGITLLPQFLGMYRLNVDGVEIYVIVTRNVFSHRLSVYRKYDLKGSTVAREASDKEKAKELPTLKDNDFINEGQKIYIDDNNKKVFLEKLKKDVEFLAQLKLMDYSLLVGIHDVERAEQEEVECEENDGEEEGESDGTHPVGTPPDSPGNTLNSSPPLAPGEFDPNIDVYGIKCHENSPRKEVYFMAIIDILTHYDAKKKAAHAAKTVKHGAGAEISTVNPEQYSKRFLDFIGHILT
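qHTS, 1536-well: enzyme/substrate mix, compound by pin tool, 5 microM ATP final; RT 60 min; ADP-Glo reagents 1 (45 min) then 2 (30 min); luminescence.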
G9a block: qHTS Assay for Inhibitors of Histone Lysine Methyltransferase G9a; G9a H3K9 monomethylation, AlphaScreen, 2 h; Potency, µM (highest dose often 102 µM), without a hit: top-dose activity, negative = inhibition, hits mostly inhibitors; Histone-lysine N-methyltransferase EHMT2 (Homo sapiens), Q96KQ7; actives 8.8% (n = 350,000); also: potency is read from the fitted curve at half-maximal effect; % is scaled to controls: 0 for no effect and ±100 for the full control effect; nearly all actives have a fitted effect of over 75% in size
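Compounds were preincubated with 20 nM G9a for 15 min, after which biotinylated H3K9 peptide (500 nM) and SAM (20 uM) started a 2 h room-temperature reaction. Monomethylated product was quantified by antibody-based AlphaScreen chemiluminescence.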
L3MBTL1 inh: qHTS Assay for the Inhibitors of L3MBTL1; actives 0.66% (n = 230,000); AID 485360, 2010; Potency, µM (top dose mostly 57.1 µM), inactives show at the highest dose activity, negative = inhibition, most hits filed as inhibitors; AlphaScreen L3MBTL1–H3K9me1 peptide binding; also: potency is read from the fitted curve at half-maximal effect; % is scaled to controls: 0 for no effect and ±100 for the full control effect; nearly all actives have a fitted effect of over 60% in size
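AlphaScreen proximity signal between nickel-chelate acceptor and streptavidin donor beads (final 10 ug/mL) reports binding of 50 nM L3MBTL1 to 75 nM biotin-H3 K9me1 peptide; complex incubated with compounds 30 min at room temperature; cefsulodin titration as control.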
JMJD2A Tudor inh: qHTS Assay for Inhibitors of JMJD2A-Tudor Domain | actives 4.4% (n = 390,000) | Lysine-specific demethylase 4A (Homo sapiens), O75164 | AlphaScreen JMJD2A-Tudor / H3K4me3 peptide binding | Potency, µM (top dose mostly 114 µM), without a hit: at the highest dose activity change, negative = inhibition, usual class: inhibitors; also: potency is read from the fitted curve at half-maximal effect; % is scaled to controls: 0 for no effect and ±100 for the full control effect; nearly all actives have a fitted effect of over 50% in size
BAZ2B block: qHTS Assay for Inhibitors of BAZ2B; actives 4.4% (n = 360,000); Potency, µM (doses to about 114 µM), for the others: top-dose activity change, negative = inhibition, most hits filed as inhibitors; Bromodomain adjacent to zinc finger domain protein 2B (Homo sapiens), Q9UIF8; AlphaScreen BAZ2B-H3K14Ac peptide displacement; also: potency is read from the fitted curve at half-maximal effect; % is scaled to controls: 0 for no effect and ±100 for the full control effect; nearly all actives have a fitted effect of over 60% in size
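Protein-peptide AlphaScreen: BAZ2B 50 nM, b-H3K14Ac 50 nM, 1x PBS pH 7.4 + 0.01% Tween-20. Preincubation 30 min RT; cpd 30 min RT (top 110 uM); beads 20 min RT, light-protected.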
HP1b binding inh: HTS for Inhibitors of HP1-beta Chromodomain Interactions with Methylated Histone Tails | Chromobox protein homolog 1 (Homo sapiens), P83916 | AlphaScreen HP1-beta / biotin-H3K9me3 peptide binding | Potency, µM (highest dose often 114 µM), inactives show at the highest dose activity change, negative = inhibition, most hits filed as inhibitors | actives 0.56% (n = 390,000); also: potency is read from the fitted curve at half-maximal effect; nearly all actives have a fitted effect of over 70% in size
Target sequence (P83916 whole entry, looked up): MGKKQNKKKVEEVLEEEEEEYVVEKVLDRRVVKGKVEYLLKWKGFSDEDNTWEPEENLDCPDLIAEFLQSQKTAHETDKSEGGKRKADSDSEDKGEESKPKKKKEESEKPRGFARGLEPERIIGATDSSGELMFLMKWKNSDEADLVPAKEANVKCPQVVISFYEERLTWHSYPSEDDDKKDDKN
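HP1-beta protein (50 nM final) preincubated 30 min at room temperature with biotinylated H3(1-18)K9me3 peptide (50 nM) in PBS pH 7.4, 0.01% Tween-20, then compound added for 30 min. AlphaScreen streptavidin donor/nickel chelate acceptor beads (10 ug/mL final), 30 min dark, luminescence read.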
* marks the source's active call; other numbers are inactive results; ? = inconclusive; . = not tested or not shown; [ ] = remark or other dose. An excerpt weighted towards active compounds, which were near 11% of everything screened. Unless noted, calls follow the shape of the dose curve; as a rule, active = well fitted inhibition curve with a large enough effect; inconclusive = small, poorly fitted or top-dose-only effect; inactive = no such curve, though single readings can be large or run the other way.

SMILES | PI5P4Ka inh | G9a block | L3MBTL1 inh | JMJD2A Tudor inh | BAZ2B block | HP1b binding inh
O=C1CC(N2CCCc3ccccc32)C(=O)N1c1ccccc1 (stereo not given) | . | 40µM* | -9% | 4% | 3% | 47%
Fc1ccc(NCc2nc3ccccc3n2CCOc2ccccc2Cl)cc1 | . | 12%[59 µM] | . | -20% | 14% | 33%
CN(C)CCCNCC(=O)c1c(-c2ccccc2)n(C)c2ccccc12 | 3 | 57% | . | 4.5µM* | 21% | ?
COc1ccc(CNCc2ccccc2C(F)(F)F)cc1 | -8 | 8.9µM* | 10% | 28µM* | 79µM* | ?
Cc1ccc(S(=O)(=O)c2nc(-c3ccccc3Cl)oc2N2CCN(C)CC2)cc1 | -5 | . | ? | 50µM* | . | ?
COc1ccc(S(=O)(=O)Nc2nnc(C(C)(C)C)s2)cc1 | . | 1.8µM* | -1% | -22% | . | -24%
COc1ccc2ccccc2c1/C=N/N1C(=O)CSC1=S | -21 | ? | ? | ? | . | -18%
Cc1occc1-c1nnc(SCC(=O)c2ccc(Cl)cc2)n1C | -16 | -40%[12.7 µM] | . | 71µM* | ? | -20%
Cc1noc(C)c1S(=O)(=O)Nc1ccc(C(=O)Nc2ccc(C(C)C)cc2)cc1 | . | -24%[59 µM] | . | -26% | . | -6%
COc1cccc(NC(=O)[C@H](CC(C)C)NC(=O)[C@@H]2Cc3ccccc3CN2)c1 | 7 | 17%[0.0925 µM] | . | 79µM* | ? | 4%
C[C@]12CCC[C@H](O1)c1c(cc3c(c1O)C(=O)c1c(O)cc(O)cc1C3=O)O2 | -19 | . | . | 35µM* | . | ?
O=C(NNC(=O)C12CC3CC(CC(C3)C1)C2)c1ccncc1 | 0 | 40µM* | . | 6% | -10% | 14%
CCN1CCN(C(c2cccc(OC)c2)c2c(O)cc(C)n(Cc3ccco3)c2=O)CC1 (stereo not given) | . | ? | . | -26% | -16% | 31%[57 µM]
CCS(=O)(=O)Nc1ccc(Cc2ccc(NS(=O)(=O)CC)cc2)cc1 | . | 50µM* | . | -7% | 7% | 19%
Cc1cccc(NC(=O)/C(C#N)=C\c2cccnc2)c1 | . | 50µM* | 3% | -14% | 8% | -4%
Cc1[nH]c2ccc(C(=O)N3CCN(c4cccc(Cl)c4)CC3)cc2c1C | 7 | 40µM* | . | ? | ? | -5%
CCCCC(=O)Nc1c(C(=O)N2CCN(c3ccccc3)CC2)oc2ccccc12 | . | -41%[59 µM] | . | -24% | -16% | 21%
O=c1nccc(N/N=C/c2ccccc2O)[nH]1 | -24 | 40% | . | ? | 50µM* | 25%[57 µM]
CCc1cccc(NC(=O)c2cnc(SC)nc2-c2ccccc2)c1 | . | 3%[59 µM] | . | 15% | 20% | 61%
O=C(CSc1ccccc1)NCCc1ccccc1 | 0 | -3% | 5% | -1% | -5%[57.1 µM] | 32%
Cc1ccc([C@@H]2C[C@H]3CN(Cc4cccc(Cl)c4)C(=O)[C@]34CCCN24)o1 | 0 | ? | -4% | -8% | ? | 17%[57 µM]
O=C(/C=C/c1ccc(N2CCCCC2)c([N+](=O)[O-])c1)c1ccc(S(=O)(=O)N2CCCC2)cc1 | -6 | 4.5µM* | -8% | -22% | ? | ?
COc1ccc(C(=O)CC2(O)C(=O)N(Cc3ccccc3)c3ccc(Br)cc32)cc1 (stereo not given) | . | ? | . | -33% | -16% | 12%
COc1cccc(Nc2nc3ccc(C)cc3nc2-n2nc(C)cc2C)c1 | . | 392%[59 µM] | . | 195% | 355% | 314%
CC(C)(C)[C@H](NC(=O)c1ccc(N)c(Cl)c1)C(=O)N1CCC[C@H]1C(=O)N[C@H](C#N)Cc1nn[nH]n1 | . | ? | 2% | . | -38% | .
SMILES | PI5P4Ka inh | G9a block | L3MBTL1 inh | JMJD2A Tudor inh | BAZ2B block | HP1b binding inh
COc1ccccc1NS(=O)(=O)c1ccc(NN=C2CCCC2)c([N+](=O)[O-])c1 | 0 | 25µM* | -21% | 20µM* | ? | ?
Cn1c(C(=O)NCCc2ccccc2)cc2cc(S(=O)(=O)N3CCCCC3)ccc21 | . | 8%[59 µM] | . | -7% | 8% | 25%[57 µM]
COc1ccc(Nc2ncnc3c2cnn3Cc2ccccc2)cc1 | . | 50µM* | 5% | 89µM* | 79µM* | 2%
Cc1cc(-c2n[nH]c(=S)n2/N=C/c2ccc(C)s2)n[nH]1 | 5 | 1.8µM* | -7% | 7.9µM* | ? | 0%
FC(F)(F)c1cnc(-c2cnc(-c3ccccn3)nc2)c(Cl)c1 | 7 | 50µM* | 10% | -12%[11.4 µM] | ? | 35%
CC1C(=NO)C(C)C(c2ccc(N(C)C)cc2)NC1c1ccc(N(C)C)cc1 (stereo not given) | . | -5%[0.0925 µM] | 25µM* | -8% | 40µM* | 29%
O=C(Cn1c(=O)c2cccn2c2ccc(F)cc21)N1CCN(c2ccccc2)CC1 | . | -23%[59 µM] | . | -18% | -16% | 15%
C#CCOCCOCCOCCNc1nc(N2CCN(C(=O)CCCCCCCCCCNC(=O)Cn3cc(CCCCCN)nn3)CC2)nc(N2CCN(C(=O)CCCCCCCCCCNC(=O)[C@@H](CCSC)n3cc(CCO)nn3)CC2)n1 | ? | 10%[2.33 µM] | 1% | 79µM* | ? | ?
CSc1ccc(C2NN=C(c3ccccc3)S2)cc1 (stereo not given) | -5 | . | . | -32% | . | 64%
CCOC(=O)c1c(C)oc2nc(C)nc(N3CCN(c4ccc(C(C)=O)cc4)CC3)c12 | . | -4%[59 µM] | . | -2% | 11%[57.1 µM] | 32%
COc1cc(OC)c(NC(=O)Nc2c(C)n(C)n(-c3ccccc3)c2=O)cc1Cl | . | 4%[59 µM] | . | 3% | 3% | 29%
CN(C)/C=N/c1nc2c(ncn2C2CC(O)C(CO)O2)c(=O)[nH]1 (stereo not given) | . | . | . | -11% | . | 39%
CCN1C(=O)C(NC(C)=O)c2cc(OC)ccc21 (stereo not given) | -9 | 50µM* | 0% | 3% | 2% | 48%
CCN(CC)c1ccc(NC(=O)c2cc(CN3CCCC3)on2)c(C)c1 | . | 14µM* | . | ? | ? | 14%
O=Cc1cccc(OCc2cn(CC(=O)c3ccc(O)cc3)nn2)c1 | -15 | . | . | . | . | .
CC(C)(C)OC(=O)Cc1nnc(-c2nc3ccccc3[nH]2)s1 | . | . | . | -32% | . | .
O=C(NCC1CCCCC1)c1ccc([N+](=O)[O-])cc1 | -3 | 24% | -6% | -3% | 1% | 10%
CCCCn1c(-c2ccccc2)cnc1SCC(=O)NCCc1ccc(OC)c(OC)c1 | . | ? | -18% | 56µM* | 45µM* | ?
